These results are taken from PubChem BioAssay (Tox21).

The nature of assay [1]: qHTS assay to identify small molecule antagonists of the estrogen related receptor (ERR) signaling pathway from Tox21 library - cell viability counter screen (AID 1224834). Also: nearly all actives have a fitted effect of over 30% in size. The gist of the method:
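Fluorescence from CellTiter-Fluor gives the viability read-out, taken 30 min after reagent addition. Before that, ERR cells seeded 6 h earlier were incubated with compounds for 17.5 h at 37 C.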
A general note: Quantitative high-throughput screening tests each substance at several concentrations.

Assay [2] concerns the target Luciferin 4-monooxygenase (Photinus pyralis) (UniProt P08659). Kind of assay: qHTS assay to identify small molecule inhibitors of firefly luciferase (AID 1224835). Also: nearly all actives have a fitted effect of over 25% in size. Also: potency is read from the fitted curve at half-maximal effect. In a few lines:
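Biochemical qHTS: compounds run as interplate titrations against purified firefly enzyme, with D-luciferin and ATP each at its KM concentration. Light output recorded by CCD imaging.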

Assay [3] in a line: qHTS assay to identify small molecule agonists of the constitutive androstane receptor (CAR) signaling pathway - cell viability counter screen (AID 1224836). Also: nearly all actives have a fitted effect of over 45% in size. In a few lines:
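Counter screen multiplexed with the CAR reporter readout: HepG2 cells co-transfected with hCAR and the CYP2B6-2.2kb construct receive a 15-concentration compound series and 0.75 uM PK11195 (final), then CellTiter-Fluor fluorescence is read after 23 h.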

The nature of assay [4]: qHTS assay to identify small molecule antagonists of the constitutive androstane receptor (CAR) signaling pathway - cell viability counter screen (AID 1224837). Also: nearly all actives have a fitted effect of over 45% in size. In a few lines: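 HepG2-CYP2B6-hCAR cells, 2500/well, 4 hr pre-incubation; compound titration, 15 conc.; CITCO 50 nM final; 23 hr, 37 C/5% CO2; CellTiter-Fluor, fluorescence intensity.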
The target of assay [5] is Nuclear receptor subfamily 1 group I member 3 (Homo sapiens) (UniProt Q14994). Kind of assay: qHTS assay to identify small molecule antagonists of the constitutive androstane receptor (CAR) signaling pathway (AID 1224838).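 Also: HepG2 cells stably expressing hCAR with CYP2B6 luciferase reporter stimulated by CITCO; nearly all actives have a fitted effect of over 40% in size.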 Also: potency is read from the fitted curve at half-maximal effect. The gist of the method:
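HepG2-CYP2B6-hCAR cells; 4 h pre-incubation; cpd (15 conc) + CITCO 50 nM final; 24 h, 37 C/5% CO2; ONE-Glo, luminescence.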

Assay [6] shares this target. Briefly: qHTS assay to identify small molecule agonists of the constitutive androstane receptor (CAR) signaling pathway (AID 1224839). Also: nearly all actives have a fitted effect of over 15% in size. Also: potency is read from the fitted curve at half-maximal effect. In a few lines:
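A 15-concentration quantitative screen uses HepG2 cells co-transfected stably with human CAR and CYP2B6-2.2kb reporter. Treatment lasts 24 h with 0.75 uM PK11195 final present; ONE-Glo luminescence is the signal.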

The nature of assay [7]: qHTS assay to identify small molecule antagonists of the estrogen related receptor signaling pathway with the pleiotropic PPARgamma coactivator (PGC) from Tox21 10K library - cell viability counter screen (AID 1224840; active = well fitted cell-killing curve with a large enough effect in the repeat runs, not every such curve was filed as active; also: nearly all actives have a fitted effect of over 40% in size). In a few lines: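 PGC/ERR cells, 2,000/well; 6 h pre-incubation 37 C/5% CO2; cpd in DMSO via pin tool; 17.5 h 37 C; CellTiter-Fluor, 30 min; fluorescence.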

Assay [8] can be described thus: qHTS assay to identify small molecule agonists of the hypoxia (HIF-1) signaling pathway - cell viability counter screen (AID 1224844; calls by dose curve; also: nearly all actives have a fitted effect of over 50% in size). In a few lines:
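ME-180 HRE-bla cells, 2,000/well, 0.5% dialyzed FBS; 5 hr settle, 17 hr compound at 37C/5% CO2; CCF4-AM reporter read first, then CellTiter-Glo luminescence after 30 min RT.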

Assay [9] is described as follows: qHTS assay to identify small molecule agonists of H2AX (AID 1224845; active = well fitted activation curve with a large enough effect in the signal ratio in the repeat runs, not every such curve was filed as active; the % refers to the signal ratio). The gist of the method: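 Wild-type CHO-K1 cells, plated overnight, exposed 3hr at 37C to 15 concentrations (0.76% DMSO final). Lysed, then HTRF anti-pH2AX (S139) cryptate and anti-H2AX-d2 antibodies, 24 hr room temperature; 665/620 nm emission read.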
The nature of assay [10]: qHTS assay to identify small molecule agonists of the hypoxia (HIF-1) signaling pathway (AID 1224846; active = well fitted activation curve with a large enough effect in the signal ratio in the repeat runs, not every such curve was filed as active; the % refers to the signal ratio). The gist of the method:
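Cell line: CellSensor HRE-bla ME-180; 2,000 cells/well; 0.5% dialyzed FBS; 5 h preincubation; DMSO compound pin transfer; 17 h, 37C, 5% CO2; CCF4-AM added; bla FRET signal scored for activation.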

A short description of assay [11]: qHTS assay to identify small molecule agonists of H2AX - cell viability counter screen (AID 1224847; calls by dose curve; also: top concentration of the series differs between compounds; nearly all actives have a fitted effect of over 30% in size). The gist of the method: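 We seed wild-type CHO-K1 cells overnight, treat them for 3 hr at 37C with compounds in 15-concentration series, and quantify remaining viability by CellTiter-Glo luminescence.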
The nature of assay [12]: qHTS RealTime-Glo MT Cell Viability Assay in HepG2 cells - 24 hour (AID 1224867). Also: nearly all actives have a fitted effect of over 50% in size. The gist of the method:
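HepG2 suspension premixed with RealTime-Glo reagents is plated at 600 cells per well and left 5 h at 37 C/5% CO2. Compounds in DMSO then go in, and bioluminescence reflecting viable cell number is recorded over 40 h.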

Assay [13] in a line: qHTS RealTime-Glo MT Cell Viability Assay in HEK293 cells - 32 hour (AID 1224868). Also: top concentration of the series differs between compounds; nearly all actives have a fitted effect of over 50% in size. The gist of the method:
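Reads taken at 0, 8, 16, 24, 32 and 40 h from the same wells. HEK293 cells (600/well) carried RealTime-Glo reagents from seeding, with compound added after a 5 h settle at 37 C.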

The nature of assay [14]: A CellTox Green Cytotoxicity Assay to monitor cytotoxicity in HEK293 cells - 0 hour (AID 1224869). Also: nearly all actives have a fitted effect of over 50% in size. The gist of the method:
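Nonlytic real-time cytotoxicity: HEK293 + CellTox Green reagent plated, 5 h preincubation, pintool compound addition (23 nL in DMSO), 37 C for 40 h, fluorescence measured at successive time points.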

A short description of assay [15]: qHTS RealTime-Glo MT Cell Viability Assay in HepG2 cells - 40 hour (AID 1224870). Also: nearly all actives have a fitted effect of over 50% in size. The gist of the method: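 HepG2 cells (600/well) mixed with RealTime-Glo MT reagent, settled 5 h at 37 C/5% CO2 before compound addition. Nonlytic NanoLuc luminescence from viable-cell prosubstrate reduction read repeatedly during 40 h treatment at 37 C.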
The nature of assay [16]: qHTS assay to identify small molecule antagonists of the estrogen related receptor signaling pathway with the pleiotropic PPARgamma coactivator (PGC) from Tox21 10K library (AID 1224841; call rule not given here). In a few lines: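 PGC/ERR cell line, 2,000 cells/well; 6 h pre-incubation 37 C/5% CO2; compounds (DMSO) pinned in; 18 h, 37 C; One-Glo, 30 min RT; luminescence.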
Assay [17] can be described thus: qHTS assay to identify small molecule agonists of the estrogen related receptor signaling pathway with the pleiotropic PPARgamma coactivator (PGC) from Tox21 10K library (AID 1224842). Also: nearly all actives have a fitted effect of over 15% in size. In a few lines:
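PGC/ERR reporter cell line, 2,000 cells per well, incubated 6 h at 37 C before 23 nL compound in DMSO was added. After 18 h at 37 C, One-Glo luminescence read following 30 min at room temperature.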

In assay [18] the target is Thyrotropin receptor (Homo sapiens) (UniProt P16473). Kind of assay: qHTS assay to identify small molecule agonists of the thyroid stimulating hormone receptor (TSHR) signaling pathway (AID 1224843; calls by dose curve; also: nearly all actives have a fitted effect of over 45% in size). In a few lines:
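TSHR-HEK293 cells in agonist mode, 30 min room-temperature step, then cAMP measured by competitive HTRF (cAMP-d2 with anti-cAMP cryptate) after 1 h at room temperature. Tested at 15 concentrations in triplicate.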

A short description of assay [19]: qHTS assay to identify small molecule antagonists of the estrogen related receptor (ERR) signaling pathway from Tox21 library (AID 1224848). Also: nearly all actives have a fitted effect of over 50% in size. The gist of the method: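 ERR reporter cell line (from NTP) seeded 2,000 cells/well, rested 6 h at 37 C/5% CO2, then pin-dosed with compounds in DMSO. After 18 h at 37 C, ONE-Glo added; luminescence read after 30 min at room temperature.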

A short description of assay [20]: qHTS assay to identify small molecule agonists of the estrogen related receptor (ERR) signaling pathway from Tox21 library (AID 1224849; calls by dose curve; also: nearly all actives have a fitted effect of over 15% in size). The following applies: ERR reporter cell line, ONE-Glo luciferase, 18 h; at 92.4 µM (top of the series). In a few lines: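 ERR cells, 6 h pre-incubation 37 C/5% CO2; cpd in DMSO pinned; 18 h 37 C; ONE-Glo added, 30 min RT; luminescence read. Agonist mode, qHTS.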

Molecules are shown by their SMILES. Values without a mark were called inactive. Records with an inconclusive call do not appear. Activity calls are given as the source filed them. Unless noted, calls follow the shape of the dose curve; as a rule, active = well fitted curve in the direction sought with a large enough effect in the repeat runs; inconclusive = weak or mixed curves; inactive = no such curve, though single readings can be large; an effect the other way counts as inactive or inconclusive.
% is scaled to controls: 0 for no effect and ±100 for the full control effect.

Sequence of Thyrotropin receptor (Homo sapiens) (P16473 whole entry, looked up): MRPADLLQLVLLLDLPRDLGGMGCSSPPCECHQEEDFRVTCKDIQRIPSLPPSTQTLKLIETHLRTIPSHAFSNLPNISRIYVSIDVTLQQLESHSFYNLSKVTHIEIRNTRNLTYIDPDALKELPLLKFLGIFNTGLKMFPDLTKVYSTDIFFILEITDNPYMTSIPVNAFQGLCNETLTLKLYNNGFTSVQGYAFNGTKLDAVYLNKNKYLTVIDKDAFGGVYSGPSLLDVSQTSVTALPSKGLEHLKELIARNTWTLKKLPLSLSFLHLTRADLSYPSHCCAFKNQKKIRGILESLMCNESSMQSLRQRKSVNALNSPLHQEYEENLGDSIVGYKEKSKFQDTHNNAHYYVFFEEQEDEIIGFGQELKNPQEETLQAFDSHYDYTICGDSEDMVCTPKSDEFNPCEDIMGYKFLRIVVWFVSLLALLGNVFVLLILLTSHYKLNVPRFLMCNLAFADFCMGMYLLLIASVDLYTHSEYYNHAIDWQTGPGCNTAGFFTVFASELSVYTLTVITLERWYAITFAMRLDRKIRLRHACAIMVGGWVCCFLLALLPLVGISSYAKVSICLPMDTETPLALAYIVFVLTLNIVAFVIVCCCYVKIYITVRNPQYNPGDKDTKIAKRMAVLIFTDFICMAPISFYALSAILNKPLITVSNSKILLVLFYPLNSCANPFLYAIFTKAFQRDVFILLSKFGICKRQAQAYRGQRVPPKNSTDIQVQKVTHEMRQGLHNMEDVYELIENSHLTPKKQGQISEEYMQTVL
Sequence of Luciferin 4-monooxygenase (Photinus pyralis) (P08659 whole entry, looked up): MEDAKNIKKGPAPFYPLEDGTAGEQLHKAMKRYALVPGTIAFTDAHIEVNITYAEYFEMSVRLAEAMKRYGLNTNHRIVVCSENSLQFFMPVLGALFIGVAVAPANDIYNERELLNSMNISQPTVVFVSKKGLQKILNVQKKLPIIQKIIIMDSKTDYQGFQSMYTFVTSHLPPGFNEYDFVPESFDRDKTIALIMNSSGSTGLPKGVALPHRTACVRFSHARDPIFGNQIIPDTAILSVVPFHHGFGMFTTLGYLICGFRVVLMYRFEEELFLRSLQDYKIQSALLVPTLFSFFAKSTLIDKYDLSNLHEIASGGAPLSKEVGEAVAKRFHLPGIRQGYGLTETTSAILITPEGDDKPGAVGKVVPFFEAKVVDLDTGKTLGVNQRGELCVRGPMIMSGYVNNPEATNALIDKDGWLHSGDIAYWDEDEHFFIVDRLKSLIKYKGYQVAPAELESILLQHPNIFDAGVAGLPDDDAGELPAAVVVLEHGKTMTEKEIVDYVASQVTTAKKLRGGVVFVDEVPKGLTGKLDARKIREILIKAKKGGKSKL
Sequence of Nuclear receptor subfamily 1 group I member 3 (Homo sapiens) (Q14994 whole entry, looked up): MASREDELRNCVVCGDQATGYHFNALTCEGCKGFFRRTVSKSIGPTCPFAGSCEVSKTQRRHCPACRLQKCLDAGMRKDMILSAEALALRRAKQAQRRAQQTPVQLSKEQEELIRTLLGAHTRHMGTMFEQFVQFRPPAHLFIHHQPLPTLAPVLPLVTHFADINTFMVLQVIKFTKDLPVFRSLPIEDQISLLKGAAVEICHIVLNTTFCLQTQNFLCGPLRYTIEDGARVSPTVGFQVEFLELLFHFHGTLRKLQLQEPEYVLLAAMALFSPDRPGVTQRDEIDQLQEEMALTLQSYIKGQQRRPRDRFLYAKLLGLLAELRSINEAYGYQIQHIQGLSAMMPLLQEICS

Take `CN[C@@H](C)[C@H](O)c1ccccc1`: the Potency result in assay [1], in assay [2], in [3], in [4], in [5] and in assay [6] was “inactive” throughout. Further, the Potency entry in assay [7], in assay [8], in assay [9], in assay [11], in [12] and in [13] was “inactive” throughout. In addition, the Potency entry in assay [14] and in assay [15] was “inactive” each time. Also, the call in assay [10] was inactive.
In the case of `CCOP(=S)(OCC)Oc1ccc(S(C)=O)cc1` (stereo not given), the Potency result in [1], in [2], in [3], in assay [4], in assay [5] and in [6] was “inactive” each time. For the same compound, the Potency entry in [7], in [16], in [17], in assay [18], in assay [8] and in assay [9] was “inactive” in each case. Also, the Potency entry in assay [11], in [19], in [13], in assay [14] and in [15] was “inactive” throughout. Further, in assay [10], the call was inactive. For the same compound, the activity change, positive = activation in [20] is -5.68%.
For `O=C(Cl)OCCOCCOC(=O)Cl`, the Potency entry in assay [1], in [2], in [3], in assay [4], in assay [6] and in [7] was “inactive” in each case. Besides, the Potency result in assay [16], in assay [17], in [18], in assay [9], in [11] and in assay [19] was “inactive” throughout. For the same compound, the Potency result in assay [12], in assay [13], in assay [14] and in [15] was “inactive” each time. Also, the Potency in assay [5] is 30.6 µM (active). The compound was called inactive in [10]. In addition, in [20], the activity change, positive = activation was 1.12%.
Consider `Nc1ccc2c(c1)Cc1ccccc1-2`, for which the Potency result in [1], in assay [3], in assay [4], in assay [5], in [7] and in assay [16] was “inactive” throughout. In addition, the Potency entry in assay [8], in assay [11], in assay [19], in assay [12], in [14] and in assay [15] was “inactive” each time. In addition, the Potency was 39.7 µM (active) in assay [2] and 48.3 µM (active) in assay [6]. For the same compound, the compound was called inactive in [10]. The activity change, positive = activation in assay [20] is -8.59% (active).
With `CC(C)(C)OOC(C)(C)CCC(C)(C)OOC(C)(C)C`, the Potency entry in assay [1], in assay [2], in [3], in assay [4], in assay [5] and in assay [6] was “inactive” in each case. For the same compound, the Potency result in assay [7], in assay [16], in assay [17], in [18], in [8] and in [9] was “inactive” throughout. Moreover, the Potency entry in [11], in assay [19], in assay [12], in assay [13] and in [15] was “inactive” in each case. The compound was classed as inactive in assay [10]. The activity change, positive = activation in assay [20] was 2.37%.
Turning to `CCC1(CC)C(=O)NC(=O)NC1=O`, the Potency entry in assay [1], in assay [2], in assay [3], in assay [4], in assay [5] and in assay [6] was “inactive” throughout. The Potency entry in [7], in assay [8], in assay [9], in [11], in [12] and in assay [13] was “inactive” throughout. Also, the Potency result in [14] and in assay [15] was “inactive” throughout. Further, in [10], the compound was classed as inactive.
For `Nc1c(Br)cc(Br)c2c1C(=O)c1ccccc1C2=O`, the viability change, negative = cytotoxic in assay [1] was -5.59% [at 19 µM]; in [3], -15% [at 19 µM]; in [7], -14.9% [at 19 µM]. The activity change, negative = inhibition in [2] was -3.13% [at 23.6 µM]. The activity change, negative = cytotoxicity in assay [4] was -15.6% [at 19 µM]; in [8] it was 1.81% [at 15.8 µM]; in assay [11], -4.33% [at 31.6 µM]; in assay [12], -0.948% [at 15.8 µM]. Also, the results for the activity, negative = inhibition in [5], in [16] and in [19] were 102% [at 19 µM], 5.52% [at 19 µM] and 31.1% [at 19 µM], respectively. For the same compound, the values for the activation in [6], in assay [17] and in assay [10] were 7.31% [at 19 µM], 0.394% [at 19 µM] and 0.237% [at 15.8 µM], respectively. In addition, the activation (H2AX phosphorylation) in assay [9] was 2.27% [at 31.6 µM]. Further, the cytotoxicity in assay [14] is -2.18% [at 15.8 µM]. In assay [15], the activity change, negative = cytotoxic is 16.3% [at 15.8 µM].
